MARV entry inh: Marburg virus entry inhibition; Marburg virus pseudotyped entry inhibition, cell reporter; Potency, µM (titrated, usually from 37.8 µM), usual class: inhibitors; hit rate 1.8% among 300,000; AID 540276; calls by dose curve; tested in HEK293 cells
HCV inh: blocks hepatitis C virus; Huh7.5.1 HCVcc-Cre infection, luciferase reporter, 44 h; Potency, µM (top dose mostly 41.8 µM), usual class: inhibitors; hit rate 3.4% among 340,000; active = well fitted inhibition curve with a large enough effect; inconclusive = small, poorly fitted or top-dose-only effect, or another doubt; inactive = no such curve, though single readings can be large or run the other way
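Antiviral activity was scored by luciferase reporter output from cells infected with HCVcc-Cre (~0.5 moi) in presence of compound, 44 h infection period, cells seeded 1,000/well 4 h prior.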
Lassa entry inh: Lassa virus entry inhibition | hit rate 1.2% among 300,000 | Lassa virus pseudotype entry inhibition, cell reporter | Potency, µM (highest dose often 37.9 µM), actives largely listed as inhibitors; calls by dose curve; tested in HEK293 cells; note: nearly all actives have a fitted effect of over 50% in size
HCMV antiviral: blocks human cytomegalovirus replication | activity change, negative = inhibition, % at 57.5 µM | HFF cells, HCMV-luciferase reporter, 72 h; hits give low values | AID 1259415 | hit rate 4.5% among 410,000; in the data active = activity change below about -60%; inconclusive = no clear call, values can overlap the other calls; inactive = above about -39%
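After 16 h attachment at 37C, HFF cells received test compound and HCMV-luciferase (1 PFU/cell); reporter luminescence read 72 h later, data normalized against buffer-only and known inhibitor Salinomycin.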
FMDV antiviral: blocks foot and mouth disease virus; Potency, µM (series often up to 57.9 µM), most hits filed as inhibitors; hit rate 1.2% among 410,000; FMDV antiviral cell-based qHTS; calls by dose curve; tested in HEK293T cells; note: read-out not given here; nearly all actives have a fitted effect of over 45% in size
A number is an active result; n = inactive; u = inconclusive; x = no result shown; + = active, no number; ! = repeats disagree. In the library only some 7.9% were active in any assay of this set; here they are far more common.

SMILES | MARV entry inh | HCV inh | Lassa entry inh | HCMV antiviral | FMDV antiviral
NC(=O)C(c1ccc(Cl)cc1)c1ccc(Sc2ccc(Cl)cc2)nn1 (stereo not given) | u | u | u | -89.1 | u
Cc1sc2ncnc(NCc3cccs3)c2c1C | n | 10µM | n | -91.9 | 14.1µM
COc1cc(CN2CCC(N3CCC(C(=O)N4CCCC4)CC3)CC2)cc2c1OCO2 | u | 10µM | n | n | n
Cc1ccc(OCC(=O)Nc2cc(NC(=O)COc3ccc(C)cc3)cc(C(=O)O)c2)cc1 | x | n | x | n | n
CCCN1CCC(=O)N([C@H](CO)CC(C)C)CC1 | x | n | x | -61 | n
CCC(CC)C(=O)Nc1nc(-c2ccc3c(c2)CCN3C(=O)C2CC2)c(C)s1 | u | u | 11.2µM | -101.7 | 11.2µM
Cc1cc(C)cc(NC(=O)Cn2c(=O)oc3cc(S(=O)(=O)N4CCC(C)CC4)ccc32)c1 | n | n | x | -68.5 | n
NC(=O)CCCn1c(C(=O)c2ccc(Cl)cc2)c2ccc([N+](=O)[O-])cc2[n+]1[O-] | x | u | x | u | n
CCCCCn1c(SCc2ccncc2)nc2cc(C(=O)NCc3ccco3)ccc2c1=O | n | 14.1µM | n | n | u
O=C1c2cccc(OCc3ccc(F)cc3)c2CCN1Cc1ccc(F)cc1 | u | 6.3µM | u | -82 | u
COc1ccc(C(=O)Nc2ccc(NC(=O)C3CC3)cn2)cc1 | n | n | n | n | n
CN(C)CCn1c(=N)n(CC(O)c2ccc(Cl)c(Cl)c2)c2ccccc21 (stereo not given) | x | 7.1µM | x | n | u
C=CC[C@H](CC(=O)NCCO)C(=O)N[C@H](C)COC(=O)[C@@H](CC=C)Cc1ccc(F)cc1 | x | n | x | n | n
Cn1c(/C(C#N)=C/c2ccc(O)cc2)nc2ccccc21 | x | n | x | n | n
COc1ccc(OC)c(/C=N/NC(=O)CCN2CCN(C(c3ccccc3)c3ccccc3)CC2)c1 | 10µM | 10µM | u | n | n
COc1ccc2c(c1)c1c(c(=O)n(CCc3ccccc3)c(=O)n1Cc1ccc(Cl)cc1)n2C | x | x | u | n | n
Cc1cc(N2CCOCC2)nc2ccc(NC(=O)C3CCCCC3)cc12 | x | x | x | n | n
O=C(N/N=C/c1c[nH]c2ccccc12)c1cc(-c2ccc3ccccc3c2)n[nH]1 | u | 10µM | u | n | n
CCN(CC)S(=O)(=O)c1cccc(NC(=O)/C=C/c2ccc([N+](=O)[O-])cc2)c1 | n | u | n | n | n
Cc1ccccc1Nc1ccc2nonc2c1[N+](=O)[O-] | x | n | x | n | n
COc1ccc(C=C(c2nc3ccccc3s2)c2nc3ccccc3s2)cc1O | u | u | u | -83 | n
COc1cc(NC(=O)COc2cc(O)c3c(c2)OC(C)(C)CC3=O)cc(OC)c1 | x | 2.82µM | x | n | n
CCCCCOc1ccc(Br)cc1/C(C)=N/NC1=NCCN1 | 10µM | 6.3µM | u | -92 | u
Cc1ccccc1[C@@]1(C)ON(c2ccccc2C(F)(F)F)C1=O | x | u | x | n | u
O=C(N/N=C/c1ccc(Cl)cc1Cl)c1ccc2nc[nH]c2c1 | x | n | x | n | n
SMILES | MARV entry inh | HCV inh | Lassa entry inh | HCMV antiviral | FMDV antiviral
O=C(CCS(=O)(=O)c1cc(Br)cc2c1N(C(=O)C1CC1)CC2)N1CCN(c2ccccc2)CC1 | n | x | n | n | n
O=C(NCCc1ccncc1)Nc1cccc(Cl)c1 | n | n | n | n | n
COc1ccc(-c2oc3ncn4nc(COc5cccc(C)c5C)nc4c3c2-c2ccc(OC)cc2)cc1 | n | x | u | n | n
COc1ccc(-c2nn(-c3ccccc3)cc2/C=N/Nc2cccc(C(=O)O)c2)cc1 | n | n | n | -61 | n
CCN1CCCC1CN(Cc1cc2ccc(C)c(C)c2[nH]c1=O)C(=O)Nc1ccccc1OC (stereo not given) | 17.8µM | u | n | n | n
COc1cccc(CNC(=O)CCCn2nc(C)c3c(C)n(-c4ccc(C)cc4)nc3c2=O)c1OC | n | 13µM | n | u | u
Cc1ccc(NC(=O)Cn2c(SCc3ccc(F)cc3)nc3cccnc32)cc1F | x | x | n | n | n
N#CCC(CNc1ncc(C(F)(F)F)cc1Cl)OC(=O)c1ccc(Cl)cc1 (stereo not given) | n | u | n | -62 | x
CCC1CSC(Nc2ccc(C(=O)/C=C/c3ccc(OC)c(OC)c3)cc2)=N1 (stereo not given) | u | u | 23.1µM | -101.5 | 25.1µM
O=C(NCCNC(=O)c1ccccc1O)c1ccccc1O | x | n | x | u | n
COc1ccc2c(c1)cc1c(=O)n(CC(=O)NC(C)C)nc(C)n12 | n | x | x | n | n
NC(N)=N/N=C/c1cn(-c2ccccc2)nc1-c1cccs1 | 23µM | u | u | -98 | u
O=C(Nc1ccc(C(=O)N2CCCCC2)cc1)c1nsc2ccccc12 | x | x | n | n | n
CCOCCCn1c(SCC(=O)Nc2cccc(OC)c2)nc2ccccc2c1=O | x | u | n | -73! | n
CCN(CC)CCC[C@H](C)N=C(c1ccccc1)c1c(O)n(C)c(=O)n(C)c1=O | n | x | x | x | x
CC1=C(CC(=O)c2ccccc2)C(=O)c2ccccc2C1=O | u | u | n | -98.6 | u
COc1ccccc1-c1ccc(C(=O)NCCN2CCOCC2)c(N2CCN(c3ccccc3F)CC2)n1 | x | x | x | x | n
CC1CCCN(C(=O)c2ccc(CSc3nc4ccncc4n3Cc3ccccc3)cc2)C1 (stereo not given) | u | x | x | u | n
O=C(CCl)Nc1c[nH]c(=O)[nH]c1=O | u | u | u | -64 | u
CN(C)CC(C)(C)CNC(=O)C1CCN(CCCc2ccccc2)CC1 | x | 12.6µM | x | n | n
O=C(Nc1ccc(CN2CCS(=O)(=O)CC2)cc1)c1ccc(Cl)cc1 | n | 10µM | n | u | n
CCN(CC)CCNC(=S)Nc1ccc2nc(N3CCN(CC)CC3)cc(C)c2c1 | u | u | n | u | n
Cc1ccc(NC(=O)Cn2ncc(Cl)c(Cl)c2=O)cc1S(=O)(=O)N1CCCCC1 | x | 10µM | x | n | 28µM
Cc1ccc(-n2c(C)cc(C(=O)COc3cccnc3[N+](=O)[O-])c2C)cc1 | u | u | u | -98.6 | u
CC1CCc2nn(CC(=O)Nc3ccccc3Cl)cc2C1 (stereo not given) | u | x | n | n | n
SMILES | MARV entry inh | HCV inh | Lassa entry inh | HCMV antiviral | FMDV antiviral
COc1ccc(C(=O)Nc2cc(-c3nc4ncccc4o3)ccc2C)cc1Br | x | x | n | n | n
CCCCC(CC)C(=O)Oc1ccc(O)c(C(C)(C)C)c1 (stereo not given) | u | u | 10µM | u | n
Cc1c(C(=O)Nc2ccc(F)c(F)c2)oc2ccc(S(=O)(=O)N3CCCCC3)cc12 | u | 6.3µM | n | n | 14µM
CCOC(=O)c1cccc(NC(=O)CSc2nc3cccnc3n2C)c1 | u | u | u | u | 17.8µM
O=C(CCl)NC1CCCc2ccccc21 (stereo not given) | u | n | n | -109 | u
COc1ccc(N[C@H]2CC(=O)N(C)C2=O)cc1 | n | x | x | x | x
Cc1nn(-c2ccccc2)c(C)c1C(=O)OCC(=O)c1c(N)n(CC(C)C)c(=O)n(C)c1=O | u | 5.62µM | 6.51µM | -79.2 | 31.6µM
Cc1cc(Br)ccc1OCCCCNCCO | u | 10µM | n | n | n

Bioassay records as filed in PubChem BioAssay.
